Data reported in the supplement of paper PMC13380429.
Values without a mark were called inactive.

Test system: Vero E6 infected with SARS-CoV-2
Assay: inhibition of SARS-CoV-2 cytopathic effect; higher = more antiviral protection, active = above 15
Conditions: 48 h

SMILES	inhibition of SARS-CoV-2 cytopathic effect (1 nM) [%]	inhibition of SARS-CoV-2 cytopathic effect (8.33 nM) [%]	inhibition of SARS-CoV-2 cytopathic effect (100 nM) [%]	inhibition of SARS-CoV-2 cytopathic effect (833.33 nM) [%]	inhibition of SARS-CoV-2 cytopathic effect (10000 nM)
CC(C)C[C@H](NC(=O)OCc1ccccc1)C(=O)N[C@@H](C[C@@H]1CCNC1=O)C(O)S(=O)(=O)O (stereo not given in full) [GC376 sodium]	0.45	-0.81	0.28	-0.83	70.6% (active)
NCCc1c[nH]cn1 [histamine]	-0.66	1.36	0.17	1.23	1%
O=C(N[C@H]1CN2CCC1CC2)c1cc2cccc(Cl)c2s1	-0.49	-1.25	2.35	-1.74	-7.63%
COC(=O)[C@@H]1C[C@H](OC(C)=O)C(=O)[C@H]2[C@@]1(C)CC[C@H]1C(=O)O[C@H](c3ccoc3)C[C@]21C [salvinorin-A]	-2.48	-1.89	-1.61	-0.35	0.69%
CC(C)(CO)[C@@H](O)C(=O)NCCC(=O)O [pantothenic-acid]	0.14	-0.18	0.03	-0.87	2.81%
COc1ccc(CCNCc2ccc(OCc3ccc(Cl)nc3)c(OC)c2)cc1OC	-1.43	0.63	-0.05	-1.6	-2.68%
C[C@]12CCC(=O)C=C1C=C[C@@H]1[C@@H]2CC[C@@]2(C)[C@H]1CC[C@@]21CCC(=O)O1 [canrenone]	-1.44	-1.41	-2.85	-2.53	6.34%
CCn1c(-c2nonc2N)nc2c(C#CC(C)(C)O)ncc(OC[C@H]3CCCNC3)c21	2.55	4.66	3.53	5.33	4.74%
O=[N+]([O-])c1nccn1CC(O)CN1CCCCC1 (stereo not given) [pimonidazole]	0.08	0.87	1.45	2.08	-0.59%
O=C(O)[C@H]1CN(C/C=C/P(=O)(O)O)CCN1 [midafotel]	-2.43	-0.69	0.17	1.03	3.52%
Cc1ncc(COP(=O)([O-])[O-])c(CN(CCN(CC(=O)O)Cc2c(COP(=O)([O-])O)cnc(C)c2O)CC(=O)O)c1O.[Mn].[Na+].[Na+].[Na+] [Mangafodipir (trisodium)]	-2.31	-3.12	-2.65	-1.43	-3.61%
CC(=O)Nc1cccc2c1c(Sc1ccc(Cl)cc1)c(C)n2CC(=O)O	-2.31	-3.4	-2.21	-0.59	-0.66%
C[C@H](Nc1cc(-c2cnn(C)c2)cc(Nc2cnccn2)n1)c1ccc(F)cc1	1.93	1.68	2.86	-4.39	-8.8%
CCN(CC)CCOC(=O)C(c1ccccc1)c1ccccc1 [adiphenine]	-1.11	-0.19	2.09	1.64	-0.25%
CC(=O)NCCCCCC(=O)O [acexamic-acid]	1.78	1.59	0.61	0.94	0.09%
C#C[C@]1(O)CC[C@H]2[C@@H]3CCc4cc(OC)ccc4[C@H]3CC[C@@]21C [mestranol]	0.06	0.82	0.83	0.76	-0.67%
CCN(CC)C(C)C(=O)c1ccccc1 (stereo not given) [amfepramone]	-1.18	1.39	-1.99	1.34	-0.09%
C[C@H](CSC(=O)c1ccccc1)C(=O)N1C[C@@H](Sc2ccccc2)C[C@H]1C(=O)O [zofenopril-calcium]	0.93	-2.52	-3.63	-4.57	-1.54%
CCN1/C(=C/C(C)=O)Sc2ccc(OC)cc21	1.8	1.75	-2.1	0.11	0.79%
CC(C)(C)NCC(O)c1ccc(O)c(CO)c1 (stereo not given) [albuterol]	-4.08	-2.63	-5.03	-4.97	-3.93%

SMILES	inhibition of SARS-CoV-2 cytopathic effect (1 nM) [%]	inhibition of SARS-CoV-2 cytopathic effect (8.33 nM) [%]	inhibition of SARS-CoV-2 cytopathic effect (100 nM) [%]	inhibition of SARS-CoV-2 cytopathic effect (833.33 nM) [%]	inhibition of SARS-CoV-2 cytopathic effect (10000 nM)
Nc1n[nH]c2nc3ccccc3nc12 [CDK1-5-inhibitor]	0.56	0.41	0.84	0.94	-3.33%
C#C[C@]1(O)C=C[C@H]2[C@@H]3CCC4=CC(=O)CC[C@@H]4[C@H]3CC[C@@]21CC [gestodene]	0.01	1.99	-0.48	-1.22	1.3%
O=C(CCCN1CCC2(CC1)C(=O)N(Cc1cccc(F)c1)CN2c1ccccc1)c1ccc(F)cc1 [3'-fluorobenzylspiperone]	1.1	1.76	1.3	4.46	71.7% (active)
NC(=O)c1ccc(N(C(N)=O)c2c(F)cccc2F)nc1-c1ccc(F)cc1F	-0.41	-1.25	-4.38	-0.33	-1.52%
NC(N)=Nc1nc(CSCC/C(N)=N/S(N)(=O)=O)cs1 [Famotidine]	1.28	0.44	-0.39	-0.03	-0.45%
CCCCC/N=c1\ccn(Cc2ccccc2)c2ccccc12	-2.64	-0.49	-2.77	-0.71	-9.28%
CC(=O)NC[C@H]1CN(c2ccc(N3CCOCC3)c(F)c2)C(=O)O1 [linezolid]	-5.81	4.06	2.87	-0.71	3.13%
CC(=O)Oc1cc(C(F)(F)F)ccc1C(=O)O [triflusal]	-0.9	-0.53	-1.38	0.3	4.74%
O=c1ccc2ccc(OCCCCN3CCN(c4cccc5sccc45)CC3)cc2[nH]1 [brexpiprazole]	-0.6	2.4	2.49	2.71	-8.91%
O=C(Nc1ccccc1)N1CCN(c2nc(-c3ccccc3)ns2)CC1	1.74	1.97	2.17	0.01	-2.23%
Clc1ccc2nsnc2c1NC1=NCCN1 [tizanidine]	2.21	4.56	1.5	2.93	0.03%
COc1cc(C2Oc3cc([C@H]4Oc5cc(O)cc(O)c5C(=O)[C@@H]4O)ccc3OC2CO)ccc1O (stereo not given in full) [silibinin]	-0.88	-0.77	0.27	-1.29	1.72%
Cc1ccc(-c2nc3ccc(C)cn3c2CC(=O)N(C)C)cc1	0.77	1.21	0.45	1.14	-2.98%
CCOc1cc(C(C)(C)C)ccc1C1=N[C@@](C)(c2ccc(Cl)cc2)[C@@](C)(c2ccc(Cl)cc2)N1C(=O)N1CCN(CCCS(C)(=O)=O)CC1	-1.23	-0.35	1.86	1.64	5.99%
CCOC(=O)c1c(C)[nH]c2ccc3c(c12)CN1CCc2cc(OC)ccc2C1O3 (stereo not given)	3.34	2.9	2.29	3.53	24.1% (active)
CCC1(CC)C(=O)C=CNC1=O [pyrithyldione]	1.54	0.58	-3.23	-6.45	-4.46%
CC[C@H]1[C@@H](O)[C@@H]2[C@H](CC[C@]3(C)[C@@H]([C@H](C)CCOS(=O)(=O)O)CC[C@@H]23)[C@@]2(C)CC[C@@H](O)C[C@@H]12	0.86	1.92	-0.03	1.94	1.9%
CNC(=O)[C@H]1O[C@@H](n2cnc3c(NCc4cccc(I)c4)nc(Cl)nc32)[C@H](O)[C@@H]1O	2.28	3.03	4.18	2.83	0.99%
Clc1ccc(CO/N=C(\Cn2ccnc2)c2ccc(Cl)cc2Cl)c(Cl)c1 [oxiconazole]	-0.54	0.43	1.05	0.68	-1.24%
CO[C@H]1C[C@H](O[C@H]2[C@H](C)O[C@@H](O[C@@H]3/C(C)=C/C[C@@H]4C[C@@H](C[C@]5(C=C[C@H](C)[C@@H](C6CCCCC6)O5)O4)OC(=O)[C@@H]4C=C(C)[C@@H](O)[C@H]5OC/C(=C\C=C\[C@@H]3C)[C@]54O)C[C@@H]2OC)O[C@@H](C)[C@@H]1O [doramectin]	0.81	1.22	1.24	0.55	2.69%
